Test results from PubChem BioAssay.
Active and inactive are the calls of the source.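 The calls were made as follows, unless noted: active = compounds lowering colon cancer cell viability after pretreatment blocking the GSK3B kinase; inactive = the rest.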

How the values were obtained:
[1] = P. berghei load reduction in hepatocytes – cell-based, HepG2, luciferase luminescence, HepG2 viability, primary screen (AID 624349; in the data active = parasite load remaining mostly below about 12%, no sharp cut-off; inactive = mostly above about 10%;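 also: 100% = mean of DMSO negative control wells on the same plate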); details: P. berghei liver stage in HepG2, luciferase luminescence, concentration not given here; parasite load remaining: stronger effect = lower value; viability: measured here: HepG2 viability without parasites
[2] = Wnt pathway potentiators raising nuclear beta-catenin – imaging, WNT3A-conditioned medium, mouse C2C12, NPC library, primary screen (AID 1117326; in the data active = nuclear beta-catenin stimulation mostly above about 4.2%, no sharp cut-off; inactive = mostly below about 10%; also: reference of the scale not given here); details: stronger effect = higher value
[3] = stimulators of insulin release from INS-1E, primary screen, cell-based, 5 mM glucose, NPC library (AID 1117329;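 active = compound raises insulin release from rat beta cells at 5 mM glucose, no numeric limit stated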; also: reference of the scale not given here); details: rat INS-1E insulin secretion, at 10 µM, stronger effect = higher value
[4] = growth inhibition of GSK3B-pretreated HCT116 cells – cell-based, CellTiter-Glo, 0.2 to 20 µM (AID 1117336); details: HCT116 viability after GSK3B inhibitor, at 20 µM, stronger effect = higher value
[5] = inhibition of endothelial tube formation, primary screen, imaging, VEGF stimulated, CD31 staining, tube area, NPC library (AID 1117340;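 active = compound that reduces growth-factor-driven endothelial tube area in a mixed cell culture, no cutoff stated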); details: VEGF-stimulated ADSC/ECFC co-culture, at 10 µM, stronger effect = higher value
[6] = GLP1 release stimulators, primary, NCI-H716, NPC library (AID 1117341;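 active = compound raises GLP1 secretion from the human gut endocrine cells, with no numeric limit stated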; also: reference of the scale not given here); details: NCI-H716 cells, at 10 µM, stronger effect = higher value
[7] = HCT116 colon cancer cell growth inhibition, primary screen, CellTiter-Glo luminescence, NPC library (AID 1117342;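 active = compounds that lower survival of HCT116 colon cancer cells in the luminescence readout, no numeric limit stated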); details: at 20 µM (top of the series)
[8] = reduced SW480 viability measured with CellTiter-Glo, NPC library, primary (AID 1117343;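 active = compounds that lower viability of the colon cancer cells in the luminescence readout, with no numeric limit stated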); details: CellTiter-Glo luminescence; at 20 µM (top of the series)
[9] = NPC library primary testing for decreased DLD-1 cell viability via CellTiter-Glo (AID 1117346;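 active = compounds that lower survival of DLD-1 colon cancer cells in the luminescence readout, no cutoff given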); details: DLD-1 viability, CellTiter-Glo luminescence; at 20 µM (top of the series)
[10] = viability loss with induced miR-34 in A549 – imaging, A549 dox-inducible miR-34, nuclei and caspase counts, primary screen (AID 1347080;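 active = compounds whose cell count with miR-34 switched on is under 0.7 times the count with it off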); details: A549 miR-34 inducible, Hoechst nuclei count, 48 h
[11] = MELAS cybrid and Rieske KO viability enhancers – cell-based, MELAS cybrids, Rieske KO mouse fibroblasts, CellTiter-Glo, primary screen (AID 1508586;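 active = mean z-score across replicates of 1.96 or higher in either the MELAS or the Rieske mutant cell line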;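 also: z relative to plate mean and SD of compound and empty wells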); details: low glucose
[12] = target: NAD(+) hydrolase SARM1 (Homo sapiens) (UniProt Q6SZW1); experiment: blocking NAD cleavage by SARM1 SAM-TIR – cell lysate, NAD-Glo luminescence (AID 1508614;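 active = compound whose remaining NAD level is above about 45 nM, limit read from the data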;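 also: higher remaining NAD means stronger inhibition of SARM1 NADase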); details: SAM-TIR HEK293T lysate NADase, at 1 µM, stronger effect = higher value
Chain of NAD(+) hydrolase SARM1 (Homo sapiens) (Q6SZW1 whole entry, looked up): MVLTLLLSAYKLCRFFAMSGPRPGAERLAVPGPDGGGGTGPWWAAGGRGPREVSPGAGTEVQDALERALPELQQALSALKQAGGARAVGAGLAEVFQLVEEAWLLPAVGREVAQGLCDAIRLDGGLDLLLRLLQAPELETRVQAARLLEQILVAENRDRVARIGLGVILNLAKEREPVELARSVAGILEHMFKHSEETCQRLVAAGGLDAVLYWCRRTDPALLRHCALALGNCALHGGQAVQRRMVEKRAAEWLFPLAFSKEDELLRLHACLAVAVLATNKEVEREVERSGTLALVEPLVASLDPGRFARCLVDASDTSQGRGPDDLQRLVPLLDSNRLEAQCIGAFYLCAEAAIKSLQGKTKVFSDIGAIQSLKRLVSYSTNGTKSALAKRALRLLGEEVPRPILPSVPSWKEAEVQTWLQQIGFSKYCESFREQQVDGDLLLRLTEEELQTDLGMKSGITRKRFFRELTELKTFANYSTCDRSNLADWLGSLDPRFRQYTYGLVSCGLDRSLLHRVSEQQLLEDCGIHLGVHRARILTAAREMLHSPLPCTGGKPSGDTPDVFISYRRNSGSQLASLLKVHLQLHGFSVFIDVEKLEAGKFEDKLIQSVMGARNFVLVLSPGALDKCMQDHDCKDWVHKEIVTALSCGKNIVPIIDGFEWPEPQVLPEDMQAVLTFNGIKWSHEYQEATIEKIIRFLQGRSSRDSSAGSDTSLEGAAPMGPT

[13] = compounds altering circadian rhythm period length – cell-based, LOPAC library, luminescence reporter (AID 2774; call rule not given here;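 also: values are relative to mean of DMSO wells on each plate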); details: circadian reporter cells, at 7 µM, actives lie on both sides
[14] = target: 6-phosphogluconate dehydrogenase, decarboxylating (Homo sapiens) (UniProt P52209); experiment: inhibition of human phosphogluconate dehydrogenase – biochemical, recombinant enzyme, NADPH absorbance, primary screen (AID 1159550;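 active = at least 20% inhibition of 6-phosphogluconate dehydrogenase activity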); details: recombinant 6PGD, NADPH absorbance 341 nm; at 10 µM; stronger effect = higher value
Chain of 6-phosphogluconate dehydrogenase, decarboxylating (Homo sapiens) (P52209 whole entry, looked up): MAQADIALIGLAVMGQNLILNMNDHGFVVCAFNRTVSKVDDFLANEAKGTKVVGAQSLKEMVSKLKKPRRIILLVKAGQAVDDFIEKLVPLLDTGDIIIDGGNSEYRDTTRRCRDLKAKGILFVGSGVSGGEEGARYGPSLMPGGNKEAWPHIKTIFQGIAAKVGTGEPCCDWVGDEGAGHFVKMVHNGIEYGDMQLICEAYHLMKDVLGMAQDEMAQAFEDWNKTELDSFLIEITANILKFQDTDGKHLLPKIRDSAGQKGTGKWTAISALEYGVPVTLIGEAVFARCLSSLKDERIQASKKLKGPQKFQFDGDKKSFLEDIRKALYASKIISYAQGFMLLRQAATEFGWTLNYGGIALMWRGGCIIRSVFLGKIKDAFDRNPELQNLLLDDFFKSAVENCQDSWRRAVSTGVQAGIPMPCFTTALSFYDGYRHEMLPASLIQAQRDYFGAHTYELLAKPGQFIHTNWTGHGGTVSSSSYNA

[15] = stronger effect = lower value, cell number ratio, induced over uninduced
[16] = measured here: relative caspase fold change +Dox/-Dox
[17] = measured here: total cells with miR-34 induction, stronger effect = lower value
[18] = measured here: total cells without miR-34 induction

COP(=S)(OC)Oc1cc(Cl)c(Cl)cc1Cl
parasite load remaining [1]: 48.6% (inactive) | viability [1]: 108% | nuclear beta-catenin stimulation ([2]; at 10 µM): 2.5% (inactive) | nuclear beta-catenin stimulation ([2]; stimulation, at 2 µM): -0.1% | insulin secretion stimulation [3]: 2.1% (inactive) | viability decrease [4]: -23.4% (inactive) | tube area decrease [5]: -3.6% (inactive) | GLP1 secretion stimulation [6]: 3.7% (inactive) | inhibition of viability [7]: 9.4% (inactive) | viability decrease (inhibition) [8]: 32% (inactive) | viability decrease (inhibition) [9]: 15.4% (inactive) | fold change [10, 15]: 0.898 (inactive) | fold change [10, 16]: 3.75 | cell count [10, 17]: 12000 | cell count [10, 18]: 13300

C=C1CC[C@@]2(O)[C@H]3Cc4ccc(O)c5c4[C@@]2(CCN3CC2CC2)[C@H]1O5
nuclear beta-catenin stimulation ([2]; at 10 µM): 0.5% (inactive) | nuclear beta-catenin stimulation ([2]; stimulation, at 2 µM): 2.1% | insulin secretion stimulation [3]: 1.2% (inactive) | viability decrease [4]: -11.9% (inactive) | tube area decrease [5]: 5.1% (inactive) | GLP1 secretion stimulation [6]: 2.6% (inactive) | inhibition of viability [7]: 20.1% (inactive) | viability decrease (inhibition) [8]: 7.8% (inactive) | viability decrease (inhibition) [9]: 6.2% (inactive) | z-score ([11]; MELAS cybrid survival, CellTiter-Glo 48 h, stronger effect = higher value): 0.147 (inactive) | z-score ([11]; Rieske KO mouse fibroblast survival, CellTiter-Glo 72 h): -0.2

O=[N+]([O-])C(Br)(CO)CO
nuclear beta-catenin stimulation ([2]; at 10 µM): 44.8% (active) | nuclear beta-catenin stimulation ([2]; stimulation, at 2 µM): 0% | insulin secretion stimulation [3]: 20.2% (active) | viability decrease [4]: -19.2% (inactive) | tube area decrease [5]: 106% (active) | GLP1 secretion stimulation [6]: -0.1% (inactive) | inhibition of viability [7]: 2.9% (inactive) | viability decrease (inhibition) [8]: 88.9% (active) | viability decrease (inhibition) [9]: 52.2% (active) | remaining NAD [12]: 51 nM (active)

CCCCCCCCOC(=O)c1ccccc1C(=O)OCCCCCCCC
nuclear beta-catenin stimulation ([2]; at 10 µM): 3.1% (inactive) | nuclear beta-catenin stimulation ([2]; stimulation, at 2 µM): -1.3% | insulin secretion stimulation [3]: 0.05% (inactive) | viability decrease [4]: 5.3% (inactive) | GLP1 secretion stimulation [6]: -0.4% (inactive) | inhibition of viability [7]: 32% (inactive) | viability decrease (inhibition) [8]: -4.6% (inactive) | viability decrease (inhibition) [9]: 3.6% (inactive)

CC(C)(C)CC(C)(C)c1ccc(O)cc1
nuclear beta-catenin stimulation ([2]; at 10 µM): -1.8% (inactive) | nuclear beta-catenin stimulation ([2]; stimulation, at 2 µM): -0.9% | insulin secretion stimulation [3]: 4% (inactive) | viability decrease [4]: 84.6% (active) | tube area decrease [5]: 66.9% (active) | GLP1 secretion stimulation [6]: 28.5% (active) | inhibition of viability [7]: 74.8% (active) | viability decrease (inhibition) [8]: 142% (active) | viability decrease (inhibition) [9]: 104% (active) | remaining NAD [12]: 10 nM (inactive)

CCCCCCC(=O)CCCCCC/C=C/C[C@@H](O)[C@H](O)[C@@](N)(CO)C(=O)O
nuclear beta-catenin stimulation ([2]; at 10 µM): -0.4% (inactive) | nuclear beta-catenin stimulation ([2]; stimulation, at 2 µM): 1.7% | insulin secretion stimulation [3]: 1.7% (inactive) | viability decrease [4]: -39.7% (inactive) | tube area decrease [5]: -16.8% (inactive) | GLP1 secretion stimulation [6]: -2.8% (inactive) | inhibition of viability [7]: -29.4% (inactive) | viability decrease (inhibition) [8]: 31.4% (inactive) | viability decrease (inhibition) [9]: 9.9% (inactive) | fold change [10, 15]: 0.991 (inactive) | fold change [10, 16]: 0.843 | cell count [10, 17]: 5220 | cell count [10, 18]: 5270

Clc1cccc(N2CCNCC2)c1
period change [13]: 0.065 h (inactive) | nuclear beta-catenin stimulation ([2]; at 10 µM): 1% (inactive) | nuclear beta-catenin stimulation ([2]; stimulation, at 2 µM): 0.1% | insulin secretion stimulation [3]: 3.9% (inactive) | viability decrease [4]: 15% (inactive) | tube area decrease [5]: 3.3% (inactive) | GLP1 secretion stimulation [6]: 6.5% (inactive) | inhibition of viability [7]: 10.8% (inactive) | viability decrease (inhibition) [8]: 68.5% (active) | viability decrease (inhibition) [9]: 26.4% (inactive)

O=C(CC[N+](=O)[O-])OC[C@H]1O[C@@H](O)[C@H](OC(=O)CC[N+](=O)[O-])[C@@H](OC(=O)CC[N+](=O)[O-])[C@@H]1OC(=O)CC[N+](=O)[O-]
inhibition [14]: 0.279% (inactive)
